Measurements taken from PubChem BioAssay (NCATS).
Inconclusive results are not listed. Calls of active or inactive are those of the source. Calls come from the whole dose curve; as a rule, active = well fitted curve in the direction sought with a large enough effect; inconclusive = small, poorly fitted or top-dose-only effect, or another doubt; inactive = no such curve, though single readings can be large; an effect the other way counts as inactive or inconclusive.

Assays:
[1] = OV-KATE Cancer Cell Toxicity qHTS against the NCATS CANVASS Library (AID 1347345); settings: OV-KATE cells viability, CellTiter-Glo luminescence, 72 h
From the text: (§1) Natural products and their derivatives continue to be wellsprings of nascent therapeutic potential. However, many laboratories have limited resources for biological evaluation, leaving their previously isolated or synthesized compounds largely or completely untested. To address this issue, the Canvass library of natural products was assembled (https://tripod.nih.gov/canvass), in collaboration with academic and industry researchers, for quantitative high-throughput screening (qHTS) across a diverse set of cell-based and biochemical assays. The pure (>85% purity by liquid chromatography/mass spectrometry [LC/MS]) Canvass library of 346 natural products were submitted by 45 academic laboratories and companies around the world. […] The library was formatted into 1536-well plates and evaluated in 50 qHTS (in an 11-pnt concentration series) bioassays with broad scope of disease-relevant mechanisms. The resulting data set from 50 different assays was then systematically analyzed to identify overall trends and specific natural products with interesting biological activities. […]
(§2) Cancer Cell Toxicity protocol for cell lines COV-362, OV-KATE, OV-SAHO, UWB1.289, UWB1.289-WTBRCA1, HEK-293, HPAF-II, Panc-1005, SW1088, or U-118MG. […] Luminescence signal was acquired via the ViewLux plate reader (PerkinElmer) using a clear filter, 2 second exposure and 2x binning settings.

[2] = HPAF-II Cancer Cell Toxicity qHTS against the NCATS CANVASS Library (AID 1347346); settings: HPAF-II viability, CellTiter-Glo ATP luminescence, 72 h; note: nearly all actives have a fitted effect of over 55% in size
Outline: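 1000 HPAF-II cells/well; 4 h pre-incubation; 11-pnt compound titration; 72 h, 37 degrees C/5% CO2; CellTiter-Glo, 15 min RT; luminescence read.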

[3] = UWB1.289 Cancer Cell Toxicity qHTS against the NCATS CANVASS Library (AID 1347347); settings: UWB1.289 viability, CellTiter-Glo luminescence, 72 h; note: nearly all actives have a fitted effect of over 60% in size
Outline: (§3)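 1000 cells/well; 4 h settle; 11-pnt titration; 72 h, 37 degrees C, 5% CO2; CellTiter-Glo, 15min RT; luminescence read.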

[4] = OV-SAHO Cancer Cell Toxicity qHTS against the NCATS CANVASS Library (AID 1347348); settings: OV-SAHO viability, CellTiter-Glo luminescence, 72 h; note: nearly all actives have a fitted effect of over 55% in size
Outline: as §3

[5] = Panc-1005 Cancer Cell Toxicity qHTS against the NCATS CANVASS Library (AID 1347349); settings: Panc-1005 viability, CellTiter-Glo luminescence, 72 h; note: nearly all actives have a fitted effect of over 60% in size
Outline: as §3

[6] = SW1088 Cancer Cell Toxicity qHTS against the NCATS CANVASS Library (AID 1347350); settings: SW1088 viability, CellTiter-Glo luminescence, 72 h; note: nearly all actives have a fitted effect of over 75% in size
Outline: as §3

[7] = U-118MG Cancer Cell Toxicity qHTS against the NCATS CANVASS Library (AID 1347351); settings: U-118MG viability, CellTiter-Glo luminescence, 72 h
From the text: as §1, §2

[8] = COV-362 Cancer Cell Toxicity qHTS against the NCATS CANVASS Library (AID 1347352); settings: COV-362 viability, CellTiter-Glo luminescence, 72 h
Outline: (§4)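 1000 cells/well, 4 h pre-incubation 37 °C/5% CO2; 11-pnt titration; 72 h; CellTiter-Glo 15 min RT, luminescence.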

[9] = A2780 Cisplatin Sensitive Ovarian Cancer Cell Toxicity qHTS against the NCATS CANVASS Library (AID 1347353); settings: A2780 ovarian cancer viability, ATPLite luminescence, 72 h; note: nearly all actives have a fitted effect of over 60% in size
Outline: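 750 cells/well, 4 h settle; 11-pt cpd titration; 72 h, 37 °C, 5% CO2; ATPLite 10 min RT; luminescence read.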

[10] = UWB1.289-WTBRCA1 Cancer Cell Toxicity qHTS against the NCATS CANVASS Library (AID 1347354); settings: UWB1.289-WTBRCA1 viability, CellTiter-Glo luminescence, 72 h
Outline: as §4

Measured: Potency
Potency is the fitted concentration of half-maximal effect.

CC(C)CC(=O)c1c(O)cc2c(c1O)C(CC(C)C)C1=C(O2)C(C)(C)C(=O)C(C)(C)C1=O (stereo not given)
active: [1] 18.8 µM | [2] 13.3 µM | [3] 13.3 µM | [4] 11.8 µM | [5] 14.9 µM | [6] 7.49 µM | [7] 10.6 µM | [8] 13.3 µM | [9] 16.6 µM | [10] 18.8 µM
